Reference: PubChem BioAssay (NCATS)
Results filed as inconclusive are left out. Where a call stands in place of a potency, no number is given. Activity calls are given as the source filed them. Calls follow the shape of the dose curve; as a rule, active = well fitted inhibition curve with a large enough effect; inconclusive = small, poorly fitted or top-dose-only effect; inactive = no such curve, though single readings can be large or run the other way. Where a SMILES comes first, the peptide text is derived from it. [ ]: non-standard residue; d: D form. dPhe(4-Cl) = N[C@H](Cc1ccc(Cl)cc1)C(=O)O; d2Nal = N[C@H](Cc1ccc2ccccc2c1)C(=O)O; dCit = NC(=O)NCCC[C@@H](N)C(=O)O; d3Pal = N[C@H](Cc1cccnc1)C(=O)O

experiment: Primary qHTS for inhibitors of nuclear receptor binding SET domain protein 2 (NSD2) in an RCH-ACV wild type WT cells (2C) (AID 1645877); conditions: RCH-ACV (leukaemia line) NSD2 WT (2C) viability, CellTiter-Glo, 72 h; series mostly up to 44.9 µM; also: nearly all actives have a fitted effect of over 70% in size
Potency is read from the fitted curve at half-maximal effect.

Compound	Potency	activity change, negative = cell killing	outcome
Cc1c(CN2CCN(C(=O)C(C)O)CC2)sc2c(N3CCOCC3)nc(-c3cnc(N)nc3)nc12 (centres undefined)	45.9 nM (active)	–	–
C[C@@H]1C(=O)O[C@H]2[C@H](O)C34[C@H]5C[C@@H](C(C)(C)C)C36[C@@H](OC(=O)[C@@H]6O)O[C@@]4(C(=O)O5)[C@@]12O (some centres undefined)	inactive	–	–
CC(C)=CCC/C(C)=C/CO[C@@H]1O[C@H](CO)[C@@H](O)[C@H](O)[C@H]1O	inactive	–	–
COc1ccc(C[C@H](N)C(=O)N[C@@H]2[C@H](O)[C@H](n3cnc4c(N(C)C)ncnc43)O[C@@H]2CO)cc1	205 nM (active)	–	–
C=C1C(O)CC2C(C(=O)O)=COC(O[C@@H]3O[C@H](COC(=O)/C=C/c4ccc(O)cc4)[C@@H](O)[C@H](O)[C@H]3O)C12 (some centres undefined)	inactive	–	–
CCn1cc(NC(=S)Nc2cc(Cl)ccc2OC)c(C(N)=O)n1	inactive	–	–
CC(=O)N[C@H](Cc1ccc2ccccc2c1)C(=O)N[C@H](Cc1ccc(Cl)cc1)C(=O)N[C@H](Cc1cccnc1)C(=O)N[C@@H](CO)C(=O)N[C@@H](Cc1ccc(O)cc1)C(=O)N[C@H](CCCNC(N)=O)C(=O)N[C@@H](CC(C)C)C(=O)N[C@@H](CCCN=C(N)N)C(=O)N1CCC[C@H]1C(=O)N[C@H](C)C(N)=O (Ac-[d2Nal][dPhe(4-Cl)][d3Pal]SY[dCit]LRP[dA]-NH2)	inactive	–	–
COc1cc(-c2ncn(/C=C\C(=O)OC(C)C)n2)cc(C(F)(F)F)c1	129 nM (active)	–	–
COC(=O)CC(C)(O)CC(=O)OCc1ccc(O[C@@H]2O[C@H](CO)[C@@H](O)[C@H](O)[C@H]2O)cc1 (some centres undefined)	inactive	–	–
O=C(N/N=C/c1ccc(O)c(O)c1)c1cc2ccccc2cc1O	5410 nM (active)	–	–
C=C[C@H]1C(O[C@@H]2O[C@H](CO)[C@@H](O)[C@H](O)[C@H]2O)OC=C2C(=O)N3CCc4c([nH]c5ccccc45)C3CC21 (some centres undefined)	inactive	–	–
COc1c/c(=C2\C=c3ccccc3=N2)[nH]/c1=C\c1[nH]c(C)cc1C	4590 nM (active)	–	–
CC1CCC2(OC1)OC1CC3C4CC=C5CC(O)CC(O[C@@H]6OC[C@@H](O)[C@H](O)[C@H]6O)C5(C)C4CCC3(C)C1(O)C2C (some centres undefined)	inactive	–	–
C[C@@H]1CC[C@]2(C(=O)O[C@@H]3O[C@H](CO)[C@@H](O)[C@H](O)[C@H]3O)CC[C@]3(C)C(=CCC4[C@@]5(C)C[C@@H](O)[C@H](O)[C@@](C)(C(=O)O[C@H]6[C@H](O)C[C@@]7(C)C(CC[C@]8(C)C7CC=C7[C@H]9[C@](C(=O)O[C@@H]%10O[C@H](CO)[C@@H](O)[C@H](O)[C@H]%10O)(CC[C@@H](C)[C@@]9(C)O)CC[C@]78C)[C@@]6(CO)C(=O)O)C5CC[C@]43C)[C@@H]2[C@]1(C)O (some centres undefined)	–	0.118% [at 9.23 µM] (inactive)	–
CC1(C)CC[C@]2(C(=O)O)CC[C@]3(C)C(=CCC4[C@@]5(C)C[C@@H](O)[C@H](O)C(C)(C)C5CC[C@]43C)C2C1 (some centres undefined)	inactive	–	–
C[C@H](C/C=C/C(C)(C)O)[C@H]1CC[C@@]2(C)[C@@H]3[C@@H](O[C@@H]4O[C@H](CO)[C@@H](O)[C@H](O)[C@H]4O)C=C4C(CC[C@H](O)C4(C)C)[C@]3(C=O)CC[C@]12C (some centres undefined)	inactive	–	–
CC(C)[C@H]1CC[C@@]2(O)COC(=O)[C@H]2[C@@H]1/C=C(\CO)C(=O)O	inactive	–	–
C=C1CCCC2(C)CC3(OC)OC(=O)C(C)=C3CC12 (centres undefined)	inactive	–	–
CC1=C(C(=O)O[C@@H]2O[C@H](COC3OCC(O)C(O)C3O)[C@@H](O)[C@H](O)[C@H]2O)C(C)(C)CCC1 (some centres undefined)	inactive	–	–
CC(C)(O)c1ccc2c(c1)C(O)C[C@H]1[C@](C)(C(=O)O)CCC[C@]21C (some centres undefined)	inactive	–	–

Compound	Potency	activity change, negative = cell killing	outcome
C[C@@]12C[C@]3(O)O[C@H](O1)[C@]1(COC(=O)c4ccccc4)[C@H]3C[C@@]12O[C@@H]1O[C@H](CO)[C@@H](O)[C@H](O)[C@H]1O	inactive	–	–
COC(=O)c1ccnc(-c2cc(C(=O)NCCc3ccccc3)ccn2)c1	inactive	–	–
C[C@@H]1O[C@@H](O[C@H]2[C@H](O)[C@@H](O[C@@H]3O[C@H](CO)[C@@H](O)[C@H](O[C@@H]4O[C@H](CO)[C@@H](O)[C@H](O)[C@H]4O)[C@H]3O)[C@H](O[C@H]3CC[C@@]4(C)C(=CC[C@@H]5C4CC[C@@]4(C)C5C[C@@H]5OC6(CC[C@@](C)(CO[C@@H]7O[C@H](CO)[C@@H](O)[C@H](O)[C@H]7O)O6)[C@@H](C)[C@@H]54)C3)O[C@@H]2CO)[C@H](O)[C@H](O)[C@H]1OC1OC(CO)C(O)C(O)C1O (some centres undefined)	–	–	inactive [at 9.23 µM]
COc1c2c(c(CO)c3c1C(=O)OC3)OC1(C)CCC3(O)C(C)(C)OC(=O)CCC3(C)C1C2 (centres undefined)	inactive	–	–
COc1cc(C(=O)O)ccc1OC1OC(CO)C(O)C(O)C1O (centres undefined)	inactive	–	–
OC[C@H]1O[C@@H](O[C@H]2[C@H](OCc3ccccc3)O[C@H](CO[C@@H]3OC[C@@H](O)[C@H](O)[C@H]3O)[C@@H](O)[C@@H]2O)[C@H](O)[C@@H](O)[C@@H]1O	inactive	–	–
CC(C)=CCC[C@](C)(O[C@@H]1O[C@H](CO)[C@@H](O)[C@H](O)[C@H]1O)[C@H]1CC[C@]2(C)[C@@H]1[C@H](O)CC1[C@@]3(C)CC[C@H](O)C(C)(C)C3[C@@H](O[C@@H]3O[C@H](CO)[C@@H](O)[C@H](O)[C@H]3O)C[C@]12C (some centres undefined)	inactive	–	–
CC1COC2(OC3CC4C5CC(O[C@@H]6O[C@H](C)[C@@H](O[C@@H]7O[C@@H](C)[C@H](O)[C@@H](O)[C@H]7O)[C@H](O)[C@H]6O)C6CC(O)CCC6(C)C5CCC4(C)C3C2C)C(O)C1 (some centres undefined)	inactive	–	–
C=C1[C@H](OC(C)=O)[C@H]2[C@@H](OC(C)=O)[C@](C)(OC(C)=O)C[C@]2(OC(C)=O)C(=O)[C@H](C)/C=C/C(C)(C)C(=O)[C@H](OC(=O)C(C)CC)[C@H]1OC(C)=O (some centres undefined)	inactive	–	–
CC1=CCC(C(C)(C)O[C@@H]2O[C@H](CO[C@@H]3O[C@@H](C)[C@H](O)[C@@H](O)[C@H]3O)[C@@H](O)[C@H](O)[C@H]2O)CC1 (some centres undefined)	inactive	–	–
CC1CC(O)C2(OC1=O)OC1C(O)C3C4CCC5CC(OC6OC(CO)C(O)C(O)C6OC6OC(C)C(O)C(O)C6O)CCC5(C)C4CCC3(C)C1C2C (centres undefined)	inactive	–	–
COC(=O)C[C@H]1C(C)(C)[C@H](OC(=O)C(C)C)[C@@]2(O)C(=O)[C@]1(C)C1CC[C@]3(C)C(CC(=O)O[C@H]3c3ccoc3)[C@]13O[C@@H]32 (some centres undefined)	inactive	–	–
C=C1CN(Cc2ccc(C(=O)Nc3ccccc3N)cc2)C(=O)c2ccccc21	230 nM (active)	–	–
CC[C@H](C)[C@H](NC(=O)[C@H]([C@@H](C)CC)N(C)C(C)=O)C(=O)N[C@H](C(=O)N[C@@H](CC(C)C)C(=O)[C@@]1(C)CO1)[C@@H](C)O	7.3 nM (active)	–	–
CC1CCC2(C(=O)O)CCC3(C)C(=CCC4C5(C)CCC(O)C(C)(CO)C5CCC43C)C2C1(C)O (centres undefined)	inactive	–	–
CC(=O)N[C@H]1[C@H](O[C@H]2CC[C@@]3(C)C(CC[C@]4(C)C3CC=C3[C@@H]5CC(C)(C)CC[C@]5(C(=O)OC5OCC(O)C(O)C5O)CC[C@]34C)C2(C)C)O[C@H](COC2OC(C)C(O)C(OC3OC(C)C(O)C(O)C3O)C2O)[C@@H](O)[C@@H]1O (some centres undefined)	–	1.82% [at 9.23 µM] (inactive)	–
CC1C(=O)CC2C3CCC(C(=O)O)C12CC3(C)CO (centres undefined)	inactive	–	–
CC(C)=CC/C=C(\C)[C@H]1CC[C@]2(C)[C@@H]1[C@H](O)C[C@@H]1[C@@]3(C)CC[C@H](O)C(C)(C)[C@@H]3[C@@H](O[C@@H]3O[C@H](CO)[C@@H](O)[C@H](O)[C@H]3O)C[C@]12C	inactive	–	–
CC(=O)O[C@@H]1C[C@@H](OC(C)=O)C(C)(C)/C=C/[C@H](C)[C@H](OC(C)=O)[C@@]2(O)C[C@H](C)[C@H](OC(=O)c3ccccc3)[C@@H]2/C=C/1C	inactive	–	–
